# Laboratory results: PubChem BioAssay AID602429 (Sanford-Burnham Center for Chemical Genomics, 2012)
# The campaign covered roughly 360,000 compounds. About 1,200 (0.33%) were called active. Rule as the data show it: active = inhibition above about 37%; inactive = the rest. Shown is part of a subset that was picked to be rich in actives.
# Biological target: Small ubiquitin-related modifier 1 (Homo sapiens) (UniProt P63165)
# Assay: modulators of SUMO1 protein-protein interactions, primary screen, biochemical, uHTS (AID 602429)
# Conditions: SUMO1 binding to a labelled peptide, TR-FRET, 1 h; at 20 µM; stronger effect = higher value
# Small ubiquitin-related modifier 1 (Homo sapiens), sequence (P63165 whole entry, looked up): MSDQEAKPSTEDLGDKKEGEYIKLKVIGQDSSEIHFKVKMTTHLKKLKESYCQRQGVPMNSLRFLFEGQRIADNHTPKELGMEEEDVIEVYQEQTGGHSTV
row,Compound,inhibition
1,Cn1c(N)c(C(=O)COC(=O)/C=C/c2ccc(OC(F)F)cc2)c(=O)n(C)c1=O,-2.46% (inactive)
2,O=C(COc1coc(CN2CCN(c3ccccc3F)CC2)cc1=O)N1CCc2ccccc21,47.1% (active)
3,CCOc1ccc(NC(=O)c2ccc(NC(=O)C3CCCO3)cc2)cc1 (stereo not drawn),1.59% (inactive)
4,COc1ccc(NC(=O)CN(C)C(=O)c2cc(C3CC3)nn2-c2ccccc2)cc1,-1.85% (inactive)
5,CC(=O)c1c(C)[nH]c(C(=O)CN2C(=O)NC(C)(C)C2=O)c1C,-2.31% (inactive)
6,COc1c(F)c(F)c(-c2csc(N)n2)c(F)c1F,-2.44% (inactive)
7,Cc1nc2ccccc2c(C)c1C(=O)c1ccc(F)cc1,-0.636% (inactive)
8,Cc1ccc(NC(=O)Cn2cccc2C2=NC(c3ccccc3)CO2)c(C)c1 (stereo not drawn),-4.14% (inactive)
9,COC(=O)c1sccc1NN1C(=O)c2ccccc2C1=O,-2.44% (inactive)
10,OC(COc1ccccc1)CN1CCN(c2cccc(Cl)c2)CC1 (stereo not drawn),49.6% (active)
11,COc1cc(NC(=O)c2ccc(CNc3c(N4CCCC4)c(=O)c3=O)cc2)cc(OC)c1OC,48.9% (active)
12,COc1ccc(OC)c(Nc2nc3ccccc3n3cnnc23)c1,47.2% (active)
13,Cc1ccc(S(=O)(=O)NCCSC(C)(C)C)cc1,2.52% (inactive)
14,Cc1nnc(NC(=O)CSc2nc(C3CCCCC3)nc3ccccc23)s1,-2.49% (inactive)
15,COc1ccc(Cc2cc(-c3ccc(F)cc3)n[nH]c2=O)cc1,-0.22% (inactive)
16,CN(C(=O)COC(=O)c1cc(=O)[nH]c2ccccc12)C1CCCCC1,-17.9% (inactive)
17,COc1cccc(-c2cc3nc4c(c(N5CCC6(CC5)OCCO6)n3n2)CCCC4)c1,1.23% (inactive)
18,COc1ccccc1NC(=O)c1cc(Cl)nnc1Cl,-6.09% (inactive)
19,CC1(C)CC(=O)C=C(c2ccc(COC(=O)c3cc(F)cc(F)c3)cc2)C1=O,-22.7% (inactive)
20,Cc1onc(-c2ccccc2)c1C(=O)NNC(=S)NC(=O)c1ccc(F)cc1,61.3% (active)
21,Cn1c(SCC(=O)Nc2ccc(N3CCOCC3)cc2)nnc1C(F)(F)F,3.07% (inactive)
22,N#CC1(NC(=O)COC(=O)CSc2ccc(F)cc2)CCCCC1,1.24% (inactive)
23,O=C(Nc1ccccc1)c1ccccc1NC(=O)C(F)(F)F,-1.22% (inactive)
